# The entries come from a sample that favours the strongest signals as a whole.
# B1: Pbx2CASH domain (Cryptococcus neoformans) (protein)
# chain: GIPGPNRLYRLSGPIIFTAADQEIATYGYPTGSERAVLRVEGRNTATAIQGDCRRCARVSVKNLVVDGNRKKLGRMRDFQLATGLVVLGGNEGQSIQNSWIKNPRGFTAIHIREGDKLQCSGARVEKNEIGPVGEEYDPEKDGDDPEMSPLGRPLADGVSIACRDSFIRDNTFRDNTDAAIVVYCSPGTLIHA
# Experiments:
# Assay in all cases: glycan array binding signal (z-score within array); higher = stronger binding
# Details in all cases: glycan notation: IUPAC condensed, linker removed
# [1] = target: Gal(b1-4)GlcNAc(b1-3)[Fuc(a1-3)GlcNAc(b1-6)]Gal(b1-4)Glc
# Outline: (§1)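 The binding signal is a Z-score computed within each array. Data were drawn from 3228 arrays in the Consortium for Functional Glycomics database, restricted to those with a known protein sequence. Scores were averaged over arrays of the same protein sequence at different concentrations or buffers, and over linkers, and negative values can be taken as non-binding.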
# [2] = target: Gal3S(b1-4)Glc6S
# Outline: as §1
# [3] = target: Gal3S6S(b1-4)GlcNAc6S
# Outline: as §1
# [4] = target: Gal6S(b1-4)Glc6S
# Outline: as §1
# [5] = target: GalNAc3S(b1-4)GlcNAc3S
# Outline: as §1
# [6] = target: GlcA3S(b1-3)Gal(b1-4)GlcNAc(b1-2)Man
# Outline: as §1
# [7] = target: GlcNAc(b1-2)[GlcNAc(b1-6)]Man(a1-6)[GlcNAc(b1-2)Man(a1-3)]Man(b1-4)GlcNAc(b1-4)[Fuc(a1-6)]GlcNAc
# Outline: as §1
# [8] = target: GlcNAc(b1-3)Gal
# Outline: as §1
# [9] = target: GlcNAc(b1-6)GalNAc
# Outline: as §1
# [10] = target: Kdn(a2-3)Gal(b1-4)[Fuc(a1-3)]GlcNAc
# Outline: as §1
# [11] = target: Kdn(a2-6)Gal(b1-4)GlcNAc
# Outline: as §1
# [12] = target: Man(a1-2)Man(a1-3)[Man(a1-6)]Man(a1-6)[Man(a1-2)Man(a1-3)]Man(b1-4)GlcNAc(b1-4)GlcNAc
# Outline: as §1
# [13] = target: Neu5Ac(a2-3)Gal(b1-3)GlcNAc(b1-2)Man
# Outline: as §1
# [14] = target: Neu5Ac(a2-3)Gal(b1-3)GlcNAc(b1-3)GalNAc
# Outline: as §1
# [15] = target: Neu5Ac(a2-3)Gal(b1-3)GlcNAc6S
# Outline: as §1
# [16] = target: Neu5Ac(a2-3)Gal(b1-3)[Fuc(a1-4)]GlcNAc
# Outline: as §1
# [17] = target: Neu5Ac(a2-3)Gal(b1-3)[Neu5Ac(a2-6)]GlcNAc(b1-3)[Fuc(a1-3)[Gal(b1-4)]GlcNAc(b1-6)]Gal(b1-4)Glc
# Outline: as §1
# [18] = target: Neu5Ac(a2-3)Gal(b1-4)GlcNAc(b1-2)[Neu5Ac(a2-3)Gal(b1-4)GlcNAc(b1-4)]Man(a1-3)[GlcNAc(b1-4)][Neu5Ac(a2-3)Gal(b1-4)GlcNAc(b1-2)[Neu5Ac(a2-3)Gal(b1-4)GlcNAc(b1-6)]Man(a1-6)]Man(b1-4)GlcNAc(b1-4)GlcNAc
# Outline: as §1
# [19] = target: Neu5Ac(a2-3)Gal(b1-4)GlcNAc(b1-3)Gal(b1-4)GlcNAc(b1-3)[Neu5Ac(a2-3)Gal(b1-4)GlcNAc(b1-3)Gal(b1-4)GlcNAc(b1-6)]GalNAc
# Outline: as §1
# [20] = target: Neu5Ac(a2-3)Gal(b1-4)[Fuc(a1-3)]GlcNAc(b1-6)[Gal(b1-3)]GalNAc
# Outline: as §1
# [21] = target: Neu5Ac(a2-3)Gal6S(b1-4)[Fuc(a1-3)]GlcNAc
# Outline: as §1
# [22] = target: Neu5Ac(a2-6)Gal(b1-4)GlcNAc(b1-2)Man(a1-3)[Neu5Ac(a2-6)Gal(b1-4)GlcNAc(b1-2)Man(a1-6)]Man(b1-4)GlcNAc(b1-4)GlcNAc
# Outline: as §1
# [23] = target: Neu5Ac(a2-6)Gal(b1-4)GlcNAc(b1-2)Man(a1-6)Man(b1-4)GlcNAc(b1-4)GlcNAc
# Outline: as §1
# [24] = target: Neu5Ac(a2-6)Gal(b1-4)GlcNAc(b1-2)Man(a1-6)[Man(a1-3)]Man(b1-4)GlcNAc(b1-4)GlcNAc
# Outline: as §1
# [25] = target: Neu5Ac(a2-6)Gal(b1-4)GlcNAc(b1-3)Gal(b1-4)GlcNAc(b1-3)Gal(b1-4)GlcNAc(b1-2)Man(a1-3)[Neu5Ac(a2-6)Gal(b1-4)GlcNAc(b1-3)Gal(b1-4)GlcNAc(b1-3)Gal(b1-4)GlcNAc(b1-2)Man(a1-6)]GalNAc
# Outline: as §1
# [26] = target: Neu5Ac(a2-6)Gal(b1-4)GlcNAc(b1-6)GalNAc
# Outline: as §1
# [27] = target: Neu5Ac(a2-6)GlcNAc(b1-4)GlcNAc(b1-4)GlcNAc
# Outline: as §1
# [28] = target: Neu5Ac(a2-8)Neu5Ac
# Outline: as §1
# [29] = target: Neu5Ac(a2-8)Neu5Ac(a2-8)Neu5Ac(a2-3)[GalNAc(b1-4)]Gal(b1-4)Glc
# Outline: as §1
binder,measurement,setting,value
B1,glycan array binding signal (z-score),[1],-0.704
same,glycan array binding signal (z-score),[2],0.057
same,glycan array binding signal (z-score),[3],1.44
same,glycan array binding signal (z-score),[4],3.18
same,glycan array binding signal (z-score),[5],-0.15
same,glycan array binding signal (z-score),[6],2.57
same,glycan array binding signal (z-score),[7],-0.071
same,glycan array binding signal (z-score),[8],-0.697
same,glycan array binding signal (z-score),[9],-0.438
same,glycan array binding signal (z-score),[10],0.079
same,glycan array binding signal (z-score),[11],-0.478
same,glycan array binding signal (z-score),[12],-0.457
same,glycan array binding signal (z-score),[13],3.35
same,glycan array binding signal (z-score),[14],0.011
same,glycan array binding signal (z-score),[15],-0.247
same,glycan array binding signal (z-score),[16],-0.813
same,glycan array binding signal (z-score),[17],-0.803
same,glycan array binding signal (z-score),[18],0.012
same,glycan array binding signal (z-score),[19],0.079
same,glycan array binding signal (z-score),[20],0.909
same,glycan array binding signal (z-score),[21],-0.748
same,glycan array binding signal (z-score),[22],-0.301
same,glycan array binding signal (z-score),[23],1.6
same,glycan array binding signal (z-score),[24],2.48
same,glycan array binding signal (z-score),[25],4.62
same,glycan array binding signal (z-score),[26],1.05
same,glycan array binding signal (z-score),[27],-0.208
same,glycan array binding signal (z-score),[28],-0.046
same,glycan array binding signal (z-score),[29],3.58
